Data from ChEMBL document CHEMBL1201862, “PubChem BioAssay data set” (2004).
Screen size: about 400,000 compounds; about 2,100 (0.53%) were called active. Another 14% or so got no clear call; they are omitted. No rule for the calls is given here. Only a selection was taken, and actives are over-represented in it overall.

The compounds below were run against Ataxin-2 (Homo sapiens) (UniProt Q99700) (assay: qHTS for Inhibitors of ATXN expression.).
Chain of Ataxin-2 (Homo sapiens) (Q99700 whole entry): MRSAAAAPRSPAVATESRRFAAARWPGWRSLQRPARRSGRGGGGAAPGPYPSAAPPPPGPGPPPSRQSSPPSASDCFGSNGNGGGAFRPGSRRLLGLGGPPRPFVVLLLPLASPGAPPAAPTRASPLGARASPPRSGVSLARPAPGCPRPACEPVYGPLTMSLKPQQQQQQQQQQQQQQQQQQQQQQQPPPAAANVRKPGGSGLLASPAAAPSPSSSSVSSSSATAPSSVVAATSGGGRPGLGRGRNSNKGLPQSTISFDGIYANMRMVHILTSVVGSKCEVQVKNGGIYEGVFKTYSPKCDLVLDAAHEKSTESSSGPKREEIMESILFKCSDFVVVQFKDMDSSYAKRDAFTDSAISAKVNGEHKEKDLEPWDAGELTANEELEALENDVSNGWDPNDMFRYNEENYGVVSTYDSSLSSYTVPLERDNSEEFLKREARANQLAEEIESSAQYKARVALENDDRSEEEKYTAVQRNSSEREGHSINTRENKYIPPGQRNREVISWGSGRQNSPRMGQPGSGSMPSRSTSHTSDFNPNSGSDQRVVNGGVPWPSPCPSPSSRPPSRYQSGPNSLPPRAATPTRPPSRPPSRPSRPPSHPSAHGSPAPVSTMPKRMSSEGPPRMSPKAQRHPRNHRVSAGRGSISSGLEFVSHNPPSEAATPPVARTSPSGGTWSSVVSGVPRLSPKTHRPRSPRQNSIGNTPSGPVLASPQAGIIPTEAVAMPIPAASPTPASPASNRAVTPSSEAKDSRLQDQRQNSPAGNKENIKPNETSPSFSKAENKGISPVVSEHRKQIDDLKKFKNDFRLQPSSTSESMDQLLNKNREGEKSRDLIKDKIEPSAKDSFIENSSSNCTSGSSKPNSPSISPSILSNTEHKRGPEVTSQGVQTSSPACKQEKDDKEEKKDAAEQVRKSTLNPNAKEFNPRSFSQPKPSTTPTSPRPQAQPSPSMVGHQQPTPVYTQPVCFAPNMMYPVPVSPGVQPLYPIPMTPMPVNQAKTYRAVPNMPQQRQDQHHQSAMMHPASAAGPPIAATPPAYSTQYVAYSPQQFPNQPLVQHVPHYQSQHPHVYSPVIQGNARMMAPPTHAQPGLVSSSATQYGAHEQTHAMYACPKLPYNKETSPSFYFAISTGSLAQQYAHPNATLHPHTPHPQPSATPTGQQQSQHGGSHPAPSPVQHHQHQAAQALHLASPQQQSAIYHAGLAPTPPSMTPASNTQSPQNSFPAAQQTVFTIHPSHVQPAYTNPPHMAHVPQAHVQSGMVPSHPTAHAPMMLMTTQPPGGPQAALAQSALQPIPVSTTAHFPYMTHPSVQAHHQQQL
Type: functional
For `Cc1cccc(N2C(=O)CC(NNc3nc4ccccc4s3)C2=O)c1` (stereo unspecified), the Potency was “inactive”.
For `N#C/C(=C/c1ccc(-c2ccc(Br)cc2)o1)C(=O)NC1CCCCC1`, the Potency was “inactive”.
For `O=C(O)c1cc(Cl)c(Cl)cc1C(=O)N(Cc1ccccc1)Cc1ccccc1`, the Potency was “inactive”.
For `COC(=O)[C@H](Cc1ccccc1)NC(=O)NCc1ccccc1`, the Potency was “inactive”.
`CC(C)C[C@H](NC(=O)c1[nH]cnc1C(=O)Nc1ccc(CNC(=O)OC(C)(C)C)cc1)C(=O)OC(C)(C)C` was tested, and the Potency was 28.2 µM (active).
In the case of `CCOc1ccc(CN2CCCC(N3CCN(c4ccc(OC)cc4)CC3)C2)cc1` (stereo unspecified), the Potency is reported as “inactive”.
`O=S(=O)(NCc1csc(-c2cccs2)n1)c1cccc(C(F)(F)F)c1` was tested, and the Potency was “inactive”.
For `COc1cc(OC)cc(C(=O)NCCCCNC(=O)c2cc(OC)cc(OC)c2)c1`, the Potency was “inactive”.
`O=C(Nc1ccc(Cl)cc1)Nc1cccc2nsnc12` was tested, and the Potency was “inactive”.
For `CN1Cc2c(N3CCOCC3)nc3sc(C(=O)c4ccc(Br)cc4)c(N)c3c2CC1(C)C`, the Potency was “inactive”.
In the case of `COCc1cc(C)nc2sc(C(=O)Nc3ccc(OC(F)(F)F)cc3)c(N)c12`, the Potency is reported as “inactive”.
`CN(Cc1ccccc1)C(NC(=O)c1ccco1)C(Cl)(Cl)Cl` (stereo unspecified) was tested, and the Potency was “inactive”.
`Cn1c(SCc2cc(O)nc(C(C)(C)C)n2)nnc1C(F)(F)F` was tested, and the Potency was “inactive”.
With `N#C/C(=N\Nc1ccc(Cl)c(Cl)c1)C(=O)C1CC1` the Potency was 25.1 µM (active).
With `COc1cc(/C=N\NS(=O)(=O)c2ccccc2)cc(OC)c1OC` the Potency was “inactive”.
For `NS(=O)(=O)c1ccc2nc(NC(=O)c3ccc(Br)o3)sc2c1`, the Potency was “inactive”.
For `O=C1/C(=C/c2cccc(F)c2)Oc2cc(O)ccc21`, the Potency was “inactive”.
In the case of `Cc1ccc(C)n1NC(=O)c1ccc([N+](=O)[O-])cc1`, the Potency is reported as “inactive”.
For `CN(C)CCN/C=C1/C(=O)N(Cc2ccc3c(c2)OCO3)C(=O)c2ccccc21`, the Potency was “inactive”.
For `CCCCN1CCc2c1nc1ccc(Br)cc1c2N`, the Potency was 31.6 µM (active).
`CCOC(=O)N1CCN(c2nc(-c3ccccc3)c3cc(C)ccc3n2)CC1` was tested, and the Potency was “inactive”.
With `O=C1C(=C(I)I)c2ccccc2-c2ccccc21` the Potency was 26.7 µM (active).
In the case of `Cc1cc(C)c2cc(C#N)c(SCC(=O)Nc3cc(C)on3)nc2c1`, the Potency is reported as “inactive”.
`Cc1nn(-c2ccccc2)c(N2CCCC2)c1/C=N/Nc1ccc(S(=O)(=O)Nc2ccccc2)cc1[N+](=O)[O-]` was tested, and the Potency was 31.6 µM (active).
`CC[C@@H]1CC=C[C@H]2[C@H]1C(=O)N(Cc1ccccc1)[C@H]2c1ccoc1` was tested, and the Potency was 35.5 µM (active).
In the case of `COc1ccc(C2=NN(c3ccccc3)C(c3cn(CCC(=O)O)nc3-c3ccccc3)C2)cc1` (stereo unspecified), the Potency is reported as “inactive”.
In the case of `N#Cc1c(-c2ccccc2)c(C#N)c2nc3ccccc3n2c1N`, the Potency is reported as “inactive”.
With `Cc1cc(/C=N/NC(=O)Cn2c3ccccc3c(=O)c3ccccc32)c(C)n1-c1ccc(Cl)cc1` the Potency was “inactive”.
`Nc1nnnn1/N=C/c1ccccc1O` was tested, and the Potency was “inactive”.
With `CCc1c(C)sc(NC(=O)c2cc(-c3cc(OC)ccc3OC)on2)c1C#N` the Potency was 22.4 µM (active).
In the case of `Cc1cc(N2CCN(C)CC2)nc2ccc(NC(=O)Nc3ccccc3Br)cc12`, the Potency is reported as 39.8 µM (active).
`COCCNc1nnc(SCC(=O)Nc2cc(C)on2)s1` was tested, and the Potency was “inactive”.
With `C[C@@H]1CN([C@H](C)CO)C(=O)Cc2cc(NS(=O)(=O)c3ccc(Cl)cc3)ccc2O[C@H]1CN(C)Cc1ccc(C(F)(F)F)cc1` the Potency was 25.1 µM (active).
`C=CCNC(=O)CSc1nc2sc3c(c2c(=O)n1CCCOC)CCC3` was tested, and the Potency was “inactive”.
In the case of `COc1ccc(-c2csc(NC(=O)CSc3n[nH]c(N)n3)n2)cc1`, the Potency is reported as “inactive”.
With `Cc1ccc(C#N)c(SCC(=O)Nc2nccs2)n1` the Potency was “inactive”.
With `COC(=O)C1Cc2ccccc2CN1C(=O)CCl` (stereo unspecified) the Potency was 42.3 µM (active).
In the case of `Cc1c(/N=C2\C=CC(=O)c3ccccc32)c(=O)n(-c2ccccc2)n1C`, the Potency is reported as “inactive”.
With `CC1(S(=O)(=O)O)CC(=O)c2ccccc2C1=O` (stereo unspecified) the Potency was “inactive”.
In the case of `CC(=O)NC(=Nc1ccc(C)cc1Cl)Nc1nc(C)cc(C)n1`, the Potency is reported as “inactive”.
In the case of `CC(=O)c1ccc(NC(=O)CCCN2C(=O)/C(=C/C(C)=C/c3ccccc3)SC2=S)cc1`, the Potency is reported as 25.1 µM (active).
In the case of `CCCC(=O)NC1=C(Cl)C(=O)c2ccccc2C1=O`, the Potency is reported as “inactive”.
For `CCN=C(S)NCc1ccc2[nH]c(C)cc2c1`, the Potency was “inactive”.
`CCN1CCN(C(c2ccc(C(F)(F)F)cc2)c2ccc3cccnc3c2O)CC1` (stereo unspecified) was tested, and the Potency was “inactive”.
`COCCCNC(=O)c1c(N)n(-c2cccc(S(N)(=O)=O)c2)c2nc3ccccc3nc12` was tested, and the Potency was “inactive”.
With `CCn1c([N+](=O)[O-])nc2c1c(=O)[nH]c(=O)n2C` the Potency was 22.4 µM (active).
With `CCN(C(=O)CSc1nc2n[nH]c(C)c2c(=N)n1-c1cccc(OC)c1)c1cccc(C)c1` the Potency was 22.4 µM (active).
With `Cc1ccc(C2N(C)C(=O)c3ccccc3N2C)cc1` (stereo unspecified) the Potency was “inactive”.
With `CNC(=O)COC(=O)c1c2c(nc3ccccc13)CCC2` the Potency was “inactive”.
With `O=C(Nc1ccccc1)NN(C(=O)CCl)c1ccccc1` the Potency was 22.4 µM (active).
With `O=S(=O)(c1ccc2nc(N3CCN(c4ccccc4)CC3)ccc2c1)N1CCCCC1` the Potency was “inactive”.
With `CC/N=C1/S/C(=C/c2ccc(-c3ccc(F)cc3)o2)C(=O)N1CC` the Potency was “inactive”.
With `CCOc1cc(/C=C(\C#N)c2nc(-c3cccs3)c(NC(C)=O)s2)ccc1O` the Potency was “inactive”.
`Cc1ccc(C(=O)C(C)[n+]2cccc(C(N)=O)c2)cc1` (stereo unspecified) was tested, and the Potency was “inactive”.
With `COc1ccccc1[C@@H]1C(c2cccc(C)c2)=NN(c2ccccc2)[C@H]1C(=O)N1CCOC1=O` the Potency was “inactive”.
For `CC(=O)c1sc(N/N=C/c2ccc(C(C)C)cc2)nc1C`, the Potency was “inactive”.
In the case of `Cc1ccc(NC(=S)N(CCCN2CCCC2)Cc2cccn2Cc2ccc(Cl)cc2)cc1`, the Potency is reported as 39.8 µM (active).
For `O=C(NCc1ccccc1)c1cc2ccc(O)cc2oc1=O`, the Potency was “inactive”.
`Nc1[nH]c(C(=O)c2ccccc2)c(-c2ccc(F)cc2)c1C(=O)NCCc1c[nH]c2ccccc12` was tested, and the Potency was 39.8 µM (active).
For `CC(=O)c1ccc(OCc2cc(C(=O)N3CCC(c4ccncc4)CC3)no2)cc1`, the Potency was “inactive”.
`CCn1nc(C(=O)NNC(=O)c2cc(Cl)ccc2OC)c2ccccc2c1=O` was tested, and the Potency was 39.8 µM (active).
With `CC1=C(C(=O)N(C(C)C)C(C)C)CC(CC(=O)NCc2cccc3ccccc23)C(=O)N1CCC1=CCCCC1` (stereo unspecified) the Potency was 39.8 µM (active).
For `COc1ccc(CCN(C)C(=O)c2cc(=O)c3ccccc3o2)cc1OC`, the Potency was “inactive”.
With `CCCN(CC1CC1)C(=S)NC(=O)c1ccccc1C` the Potency was “inactive”.
In the case of `CCOC(=O)c1sc(-c2cccc(C(F)(F)F)c2)nc1O`, the Potency is reported as “inactive”.
`CCOC(=O)c1c(O)cc(C)nc1O` was tested, and the Potency was “inactive”.
With `CCOc1ccc2nc(NCCNC(=O)CC)c(C#N)cc2c1` the Potency was “inactive”.
For `O=C(O)c1ccc(N2N=C(c3ccccc3)CC2c2ccccc2)cc1` (stereo unspecified), the Potency was “inactive”.
With `O=C(Nc1cccc(S(=O)(=O)N2CCCCC2)c1)c1ccc(OCC2CCCO2)cc1` (stereo unspecified) the Potency was “inactive”.
With `Cn1c(C(=O)N2CCOCC2)cc2c(=O)n3ccccc3nc21` the Potency was “inactive”.
For `COc1ccc(/C=N/NC(=O)c2c(C)nc3ccc(Cl)cn23)cc1OC`, the Potency was “inactive”.
In the case of `O=C1NC[C@H](CCCCN2C[C@H](Cc3ccccc3)N(CCc3ccccc3)C(=O)C2=O)N(CCC2CCCCC2)C1=O`, the Potency is reported as 20 µM (active).
For `NC(S)=NN=C1c2cc(OCCN3CCOCC3)ccc2-c2ccc(OCCN3CCOCC3)cc21`, the Potency was 7.94 µM (active).
`CC1=CC(=C(C#N)c2nc3ccccc3s2)C=C(C)N1CC1CCCO1` (stereo unspecified) was tested, and the Potency was “inactive”.
For `COc1ccc(/C=C2\SC(=S)N(CC(=O)NNC(=O)c3ccncc3)C2=O)cc1`, the Potency was “inactive”.
`COc1ccccc1OCc1nnc(SCC(=O)N2CCCCC2)o1` was tested, and the Potency was “inactive”.
`Cn1c(N)nc2nc(CCc3ccccc3)c(O)nc2c1=O` was tested, and the Potency was “inactive”.
`CC(=O)Nc1sc2c(c1C(N)=O)CCN(Cc1ccccc1)C2` was tested, and the Potency was “inactive”.
`COc1ccccc1[C@@H]1C(c2cccc(Cl)c2)=NN(c2ccccc2)[C@H]1C(=O)N1CCOC1=O` was tested, and the Potency was “inactive”.
In the case of `COc1ccccc1N1CCN(c2nc(CNC(=O)C3CC34CCCC4)nc3ccccc23)CC1` (stereo unspecified), the Potency is reported as 35.5 µM (active).
With `COc1ccc(-c2nc(CCl)cs2)cc1OC` the Potency was “inactive”.
In the case of `COc1ccccc1[C@H]1C(c2cccc(Cl)c2)=NN(c2ccccc2)[C@@H]1CO`, the Potency is reported as “inactive”.
In the case of `Cc1ccc(S(=O)(=O)c2cc3c(=O)n4ccccc4nc3n(Cc3ccco3)c2=N)cc1`, the Potency is reported as “inactive”.
`CCc1cc(=O)oc2cc3occ(-c4ccc(OC)c(F)c4)c3cc12` was tested, and the Potency was 22.4 µM (active).
With `Cc1sc(-c2ccccn2)nc1OC(=O)c1ccc(F)cc1F` the Potency was “inactive”.
In the case of `CC[C@]12c3[nH]c4ccccc4c3CCN1C(=O)C(CC(=O)NC/C=C(\C)CCC=C(C)C)C[C@@H]2C(=O)N1CCN(C(=O)c2ccco2)CC1` (stereo partly specified), the Potency is reported as 31.6 µM (active).
`CCOC(=O)Cc1csc(NC(=O)CN2CCN(c3ccccc3)CC2)n1` was tested, and the Potency was “inactive”.
In the case of `C=CCn1c(N)c(C(=O)NCC2CCCO2)c2nc3ccccc3nc21` (stereo unspecified), the Potency is reported as “inactive”.
With `CCn1c(/C=C/c2c[nH]c3ccccc23)nc2ccccc2c1=O` the Potency was “inactive”.
In the case of `COc1ccc(CCn2c(=N)c(C(=O)NCC3CCCO3)cc3c(=O)n4ccccc4nc32)cc1` (stereo unspecified), the Potency is reported as 15.8 µM (active).
With `O=C(NC1CCCC1)c1cc2c(=O)n3ccccc3nc2s1` the Potency was “inactive”.
For `CCCCCc1c2c(cc(O)c1C(=O)O)OC(=O)c1c(cc(OC)cc1C(=O)CCCC)O2`, the Potency was 21.2 µM (active).
With `CCOC(=O)c1cc2c(=O)n3ccccc3nc2n(C)/c1=N\C(=O)c1c(-c2c(F)cccc2Cl)noc1C` the Potency was “inactive”.
With `CN=C(S)N1N=C(c2ccc(C)cc2)CC1c1ccc(N(C)C)cc1` (stereo unspecified) the Potency was “inactive”.
`O=C(/C=C/c1cccnc1)c1cccc(O)c1` was tested, and the Potency was 26.7 µM (active).
In the case of `CCOC(=O)c1cc(C(=O)c2cc(Cl)ccc2O)coc1=N`, the Potency is reported as “inactive”.
`Cn1ncc(Oc2ccc([N+](=O)[O-])cc2)c(Cl)c1=O` was tested, and the Potency was “inactive”.
With `COC(=O)CS(=O)(=O)c1nnc([C@H](Cc2ccccc2)NC(=O)OC(C)(C)C)o1` the Potency was 39.8 µM (active).
In the case of `CCOC(=O)C1=C(CN2CCN(c3ccc(OC)cc3)CC2)NC(=O)NC1c1ccc(Cl)cc1` (stereo unspecified), the Potency is reported as 39.8 µM (active).
In the case of `Cc1cc(C(=O)NNc2c(Cl)cccc2Cl)no1`, the Potency is reported as “inactive”.
In the case of `COc1ccc(C(=O)N2C(=O)c3ccc(N)cc3C2=O)cc1`, the Potency is reported as “inactive”.
